{"source": "the supplement of paper PMC8728848", "assay_in_all_cases": "glycan array binding signal (z-score within array); higher = stronger binding", "conditions_in_all_cases": "glycan notation: IUPAC condensed, linker removed", "key": {"Fuc(a1-2)Gal(b1-3)GlcNAc": {"target": "Fuc(a1-2)Gal(b1-3)GlcNAc", "procedure,_shortened": "(§1)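 Glycan array binding is given as a within-array Z-score, which can be read as non-binding when negative. The arrays, 3228 of them, came from the Consortium for Functional Glycomics database and were retained only where the protein sequence was available. Z-scores were averaged across arrays of the same protein sequence at different concentrations or buffers and across linkers.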"}, "[1]": {"target": "Fuc(a1-2)Gal(b1-4)GlcNAc(b1-2)Man(a1-3)[Fuc(a1-2)Gal(b1-4)GlcNAc(b1-2)Man(a1-6)]Man(b1-4)GlcNAc(b1-4)[Fuc(a1-6)]GlcNAc", "procedure,_shortened": "as §1"}, "[2]": {"target": "Fuc(a1-2)Gal(b1-4)GlcNAc6S", "procedure,_shortened": "as §1"}, "[3]": {"target": "Fuc(a1-2)Gal(b1-4)[Fuc(a1-3)]GlcNAc(b1-3)Gal(b1-4)[Fuc(a1-3)]GlcNAc(b1-3)Gal(b1-4)[Fuc(a1-3)]GlcNAc", "procedure,_shortened": "as §1"}, "[4]": {"target": "Fuc(a1-2)[Gal(a1-3)]Gal(b1-4)GlcNAc(b1-2)Man(a1-3)[Fuc(a1-2)[Gal(a1-3)]Gal(b1-4)GlcNAc(b1-2)Man(a1-6)]Man(b1-4)GlcNAc(b1-4)[Fuc(a1-6)]GlcNAc", "procedure,_shortened": "as §1"}, "[5]": {"target": "Fuc(a1-2)[GalNAc(a1-3)]Gal(b1-3)GlcNAc(b1-2)Man(a1-3)[Fuc(a1-2)[GalNAc(a1-3)]Gal(b1-3)GlcNAc(b1-2)Man(a1-6)]Man(b1-4)GlcNAc(b1-4)[Fuc(a1-6)]GlcNAc", "procedure,_shortened": "as §1"}, "[6]": {"target": "Gal(a1-3)Gal(b1-3)GlcNAc(b1-3)GalNAc", "procedure,_shortened": "as §1"}, "[7]": {"target": "Gal(b1-3)GlcNAc(a1-6)Gal(b1-4)GlcNAc", "procedure,_shortened": "as §1"}, "[8]": {"target": "Gal(b1-3)GlcNAc(b1-2)[Gal(b1-3)GlcNAc(b1-6)]Man(a1-6)[Gal(b1-3)GlcNAc(b1-2)Man(a1-3)]Man(b1-4)GlcNAc(b1-4)GlcNAc", "procedure,_shortened": "as §1"}, "[9]": {"target": "Gal(b1-3)GlcNAc(b1-3)Gal(b1-4)GlcNAc(b1-2)[Gal(b1-3)GlcNAc(b1-3)Gal(b1-4)GlcNAc(b1-6)]Man(a1-6)[Gal(b1-3)GlcNAc(b1-3)Gal(b1-4)GlcNAc(b1-2)Man(a1-3)]Man(b1-4)GlcNAc(b1-4)[Fuc(a1-6)]GlcNAc", "procedure,_shortened": "as §1"}, "[10]": {"target": "Gal(b1-3)GlcNAc(b1-3)Gal(b1-4)GlcNAc(b1-3)Gal(b1-4)GlcNAc(b1-2)[Gal(b1-3)GlcNAc(b1-3)Gal(b1-4)GlcNAc(b1-3)Gal(b1-4)GlcNAc(b1-6)]Man(a1-6)[Gal(b1-3)GlcNAc(b1-3)Gal(b1-4)GlcNAc(b1-3)Gal(b1-4)GlcNAc(b1-2)Man(a1-3)]Man(b1-4)GlcNAc(b1-4)[Fuc(a1-6)]GlcNAc", "procedure,_shortened": "as §1"}, "[11]": {"target": "Gal(b1-4)GalNAc(b1-3)[Fuc(a1-2)]Gal(b1-4)GlcNAc", "procedure,_shortened": "as §1"}, "[12]": {"target": "Gal(b1-4)GlcNAc(b1-3)Gal(b1-4)GlcNAc(b1-2)Man(a1-3)[Gal(b1-4)GlcNAc(b1-3)Gal(b1-4)GlcNAc(b1-2)Man(a1-6)]Man(b1-4)GlcNAc(b1-4)GlcNAc", "procedure,_shortened": "as §1"}, "[13]": {"target": "Gal(b1-4)GlcNAc(b1-3)Gal(b1-4)GlcNAc(b1-3)Gal(b1-4)GlcNAc(b1-3)Gal(b1-4)GlcNAc(b1-3)Gal(b1-4)GlcNAc(b1-3)Gal(b1-4)GlcNAc(b1-2)Man(a1-3)[Gal(b1-4)GlcNAc(b1-3)Gal(b1-4)GlcNAc(b1-3)Gal(b1-4)GlcNAc(b1-3)Gal(b1-4)GlcNAc(b1-3)Gal(b1-4)GlcNAc(b1-3)Gal(b1-4)GlcNAc(b1-2)Man(a1-6)]Man(b1-4)GlcNAc(b1-4)GlcNAc", "procedure,_shortened": "as §1"}, "[14]": {"target": "Gal(b1-4)GlcNAc(b1-6)[Gal(b1-4)GlcNAc(b1-3)]GalNAc", "procedure,_shortened": "as §1"}, "Gal3S(b1-4)Glc": {"target": "Gal3S(b1-4)Glc", "procedure,_shortened": "as §1"}, "Gal6S(b1-4)GlcNAc": {"target": "Gal6S(b1-4)GlcNAc", "procedure,_shortened": "as §1"}, "[15]": {"target": "GalNAc(b1-4)GlcNAc(b1-2)Man", "procedure,_shortened": "as §1"}, "GalNAc(b1-4)GlcNAc6S": {"target": "GalNAc(b1-4)GlcNAc6S", "procedure,_shortened": "as §1"}, "GalNAc(b1-6)GalNAc": {"target": "GalNAc(b1-6)GalNAc", "procedure,_shortened": "as §1"}, "[16]": {"target": "GlcNAc(b1-2)Man(a1-3)[GlcNAc(b1-4)][GlcNAc(b1-2)Man(a1-6)]Man(b1-4)GlcNAc(b1-4)[Fuc(a1-6)]GlcNAc", "procedure,_shortened": "as §1"}, "[17]": {"target": "GlcNAc(b1-2)[GlcNAc(b1-6)]Man(a1-6)[GlcNAc(b1-2)Man(a1-3)]Man(b1-4)GlcNAc(b1-4)GlcNAc", "procedure,_shortened": "as §1"}, "[18]": {"target": "GlcNAc(b1-3)Gal(b1-4)GlcNAc(b1-3)Gal(b1-4)GlcNAc(b1-2)Man(a1-3)[GlcNAc(b1-3)Gal(b1-4)GlcNAc(b1-3)Gal(b1-4)GlcNAc(b1-2)Man(a1-6)]Man(b1-4)GlcNAc(b1-4)[Fuc(a1-6)]GlcNAc", "procedure,_shortened": "as §1"}}, "note": "Shown is part of a subset that was picked to be rich in the strongest signals.", "data": [{"binder": "Pwp4 (Candida glabrata) (protein) MGSSHHHHHHSSGLVPRGSHMASVGNPITVSNVCSFPKNWHRTAGFRALTARLGIGIQSDSYKELLNYPGTFQLTTQQSSTTKPNFQISGLVGNIYGLTIVPSYLLVELTGYFVPPVSGEYTFSLEGSDDAAIIFIANPSTFKCGHVEDWPTAYDNDVTVTESIHATRTIYMIEGVAYPIRIAYYNGLSLGKLQASFTDPEGVKRVDWNGYIWRYDSCDTCSYV", "values": [{"measurement": "glycan array binding signal (z-score)", "setting": "Fuc(a1-2)Gal(b1-3)GlcNAc", "value": -0.913}, {"measurement": "glycan array binding signal (z-score)", "setting": "[1]", "value": 0.039}, {"measurement": "glycan array binding signal (z-score)", "setting": "[2]", "value": -0.4}, {"measurement": "glycan array binding signal (z-score)", "setting": "[3]", "value": 1.61}, {"measurement": "glycan array binding signal (z-score)", "setting": "[4]", "value": -0.415}, {"measurement": "glycan array binding signal (z-score)", "setting": "[5]", "value": -0.763}, {"measurement": "glycan array binding signal (z-score)", "setting": "[6]", "value": -0.55}, {"measurement": "glycan array binding signal (z-score)", "setting": "[7]", "value": 2.97}, {"measurement": "glycan array binding signal (z-score)", "setting": "[8]", "value": -0.162}, {"measurement": "glycan array binding signal (z-score)", "setting": "[9]", "value": 5.18}, {"measurement": "glycan array binding signal (z-score)", "setting": "[10]", "value": 2.9}, {"measurement": "glycan array binding signal (z-score)", "setting": "[11]", "value": -0.019}, {"measurement": "glycan array binding signal (z-score)", "setting": "[12]", "value": 0.09}, {"measurement": "glycan array binding signal (z-score)", "setting": "[13]", "value": 3.83}, {"measurement": "glycan array binding signal (z-score)", "setting": "[14]", "value": 0.033}, {"measurement": "glycan array binding signal (z-score)", "setting": "Gal3S(b1-4)Glc", "value": -0.366}, {"measurement": "glycan array binding signal (z-score)", "setting": "Gal6S(b1-4)GlcNAc", "value": -0.68}, {"measurement": "glycan array binding signal (z-score)", "setting": "[15]", "value": -0.392}, {"measurement": "glycan array binding signal (z-score)", "setting": "GalNAc(b1-4)GlcNAc6S", "value": -0.423}, {"measurement": "glycan array binding signal (z-score)", "setting": "GalNAc(b1-6)GalNAc", "value": -0.402}, {"measurement": "glycan array binding signal (z-score)", "setting": "[16]", "value": -1}, {"measurement": "glycan array binding signal (z-score)", "setting": "[17]", "value": 7.51}, {"measurement": "glycan array binding signal (z-score)", "setting": "[18]", "value": 1.26}]}]}
